From PubChem BioAssay AID1159580 (chemical genetic matrix, 2015)
Values joined by “and” are separate entries in the source; they are usually repeats but may differ in a detail not shown here. Identical values can stand only once. The campaign covered roughly 5,500 compounds. About 2,000 (36%) were called active. About 18% were inconclusive and are not listed. No stated cut-off is given here; in the data, active means normalized growth mostly below about 0.91 (no sharp cut-off); inconclusive means no clear call, values can overlap the other calls; inactive means mostly above about 0.92. The list shows a part of the results.

Assay: chemical genetic growth profiling, strain panel (AID 1159580);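 further: tested at 20 µM; growth read once vehicle control cultures reached saturation at 30 °C; 1 = growth at the plate median or of vehicle wells; lower values mean less growth of the strain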
Conditions: growth OD

Measured: normalized growth

CN(C)CCCN1c2ccccc2CCc2ccccc21
inactive: S. cerevisiae deletion strains, locus YJR075W, strain HOC1, active compounds read low 0.97 | S. cerevisiae deletion strains, locus YKL009W, strain mrt4, active compounds read low 0.992 | S. cerevisiae deletion strains, locus YKL068W, active compounds read low 0.992 | S. cerevisiae deletion strains, locus YKL085W, strain MDH1 (second series), active compounds read low 0.987 | S. cerevisiae deletion strains, locus YKL085W, strain MDH1, active compounds read low 0.987 | S. cerevisiae deletion strains, locus YKL160W, strain elf1, active compounds read low 1 | S. cerevisiae deletion strains, locus YKR001C, strain vps1, active compounds read low 0.988 | S. cerevisiae deletion strains, locus YKR026C, strain gcn3, active compounds read low 1.01 | S. cerevisiae deletion strains, locus YKR091W, strain srl3, active compounds read low 1.01 | S. cerevisiae deletion strains, locus YLL001W, strain dnm1, active compounds read low 0.994 | S. cerevisiae deletion strains, locus YLL026W, active compounds read low 0.999 | S. cerevisiae deletion strains, locus YLL041C, strain sdh2, active compounds read low 1.01 | S. cerevisiae deletion strains, locus YLR027C, strain aat2, active compounds read low 1 | S. cerevisiae deletion strains, locus YLR039C, strain RIC1, active compounds read low 1.15 | S. cerevisiae deletion strains, locus YLR058C, strain SHM2, active compounds read low 1 | S. cerevisiae deletion strains, locus YLR102C, strain apc9, active compounds read low 0.984 | S. cerevisiae deletion strains, locus YLR113W, strain HOG1, active compounds read low 1.01 | S. cerevisiae deletion strains, locus YLR221C, strain rsa3, active compounds read low 0.98 | S. cerevisiae deletion strains, locus YLR258W, strain gsy2, active compounds read low 0.989 | S. cerevisiae deletion strains, locus YLR262C, strain YPT6 (second series), active compounds read low 1.04 | S. cerevisiae deletion strains, locus YLR262C, strain YPT6, active compounds read low 1.25 | S. cerevisiae deletion strains, locus YLR268W, strain sec22, active compounds read low 0.994 | S. cerevisiae deletion strains, locus YLR320W, strain mms22, active compounds read low 0.991 | S. cerevisiae deletion strains, locus YLR330W, strain CHS5, active compounds read low 1.01 | S. cerevisiae deletion strains, locus YLR342W, strain FKS1 (second series), active compounds read low 0.997 | S. cerevisiae deletion strains, locus YLR342W, strain FKS1, active compounds read low 1 | S. cerevisiae deletion strains, locus YLR357W, strain rsc2, active compounds read low 1.01 | S. cerevisiae deletion strains, locus YLR370C, strain arc18, active compounds read low 1.01 | S. cerevisiae deletion strains, locus YLR371W, strain rom2, active compounds read low 0.987 | S. cerevisiae deletion strains, locus YLR384C, strain iki3, active compounds read low 1.01 | S. cerevisiae deletion strains, locus YLR418C, strain cdc73, active compounds read low 0.956 | S. cerevisiae deletion strains, locus YML016C, strain PPZ1, active compounds read low 1.01 | S. cerevisiae deletion strains, locus YML032C, strain rad52, active compounds read low 0.996 | S. cerevisiae deletion strains, locus YML120C, strain ndi1, active compounds read low 0.992 | S. cerevisiae deletion strains, locus YML124C, strain tub3, active compounds read low 0.996 | S. cerevisiae deletion strains, locus YMR058W, strain fet3, active compounds read low 1.01 | S. cerevisiae deletion strains, locus YMR078C, strain ctf18, active compounds read low 0.985 | S. cerevisiae deletion strains, locus YMR125W, strain sto1, active compounds read low 1.01 | S. cerevisiae deletion strains, locus YMR129W, active compounds read low 1 | S. cerevisiae deletion strains, locus YMR205C, strain PFK2, active compounds read low 0.998 | S. cerevisiae deletion strains, locus YMR223W, strain ubp8, active compounds read low 0.962 | S. cerevisiae deletion strains, locus YMR231W, strain pep5, active compounds read low 0.998 | S. cerevisiae deletion strains, locus YMR263W, strain SAP30, active compounds read low 1 | S. cerevisiae deletion strains, locus YMR307W, strain GAS1, active compounds read low 1.09 and 0.988 | S. cerevisiae deletion strains, locus YNL067W, strain RPL9B, active compounds read low 1 | S. cerevisiae deletion strains, locus YNL071W, strain lat1, active compounds read low 1 | S. cerevisiae deletion strains, locus YNL128W, strain TEP1, active compounds read low 1 | S. cerevisiae deletion strains, locus YNL153C, strain GIM3, active compounds read low 1.01 | S. cerevisiae deletion strains, locus YNL175C, strain NOP13, active compounds read low 1 | S. cerevisiae deletion strains, locus YNL183C, strain NPR1, active compounds read low 0.942 | S. cerevisiae deletion strains, locus YNL197C, strain WHI3, active compounds read low 1 | S. cerevisiae deletion strains, locus YNL209W, strain ssb2, active compounds read low 1.03 | S. cerevisiae deletion strains, locus YNL224C, strain SQS1, active compounds read low 1.05 | S. cerevisiae deletion strains, locus YNL233W, strain BNI4, active compounds read low 1.01 | S. cerevisiae deletion strains, locus YNL248C, strain rpa49, active compounds read low 0.988 | S. cerevisiae deletion strains, locus YNL250W, strain rad50, active compounds read low 0.987 | S. cerevisiae deletion strains, locus YNL271C, strain bni1, active compounds read low 0.993 | S. cerevisiae deletion strains, locus YNL298W, strain CLA4, active compounds read low 1 | S. cerevisiae deletion strains, locus YNL307C, strain MCK1, active compounds read low 0.982 | S. cerevisiae deletion strains, locus YNL322C, strain KRE1 (second series), active compounds read low 0.997 | S. cerevisiae deletion strains, locus YNL322C, strain KRE1, active compounds read low 1 and 0.979 | S. cerevisiae deletion strains, locus YNR049C, strain mso1, active compounds read low 1.03 | S. cerevisiae deletion strains, locus YNR052C, strain pop2, active compounds read low 0.978 | S. cerevisiae deletion strains, locus YOL006C, strain TOP1, active compounds read low 0.946 | S. cerevisiae deletion strains, locus YOL012C, strain htz1 0.613 | S. cerevisiae deletion strains, locus YOL147C, strain pex11, active compounds read low 0.994 | S. cerevisiae deletion strains, locus YOR001W, strain rrp6, active compounds read low 1 | S. cerevisiae deletion strains, locus YOR061W, strain CKA2, active compounds read low 1.01 | S. cerevisiae deletion strains, locus YOR069W, strain VPS5, active compounds read low 1 | S. cerevisiae deletion strains, locus YOR070C, strain gyp1, active compounds read low 1 | S. cerevisiae deletion strains, locus YOR080W, strain dia2, active compounds read low 0.995 | S. cerevisiae deletion strains, locus YOR083W, strain WHI5 (second series), active compounds read low 1.07 | S. cerevisiae deletion strains, locus YOR083W, strain WHI5, active compounds read low 0.995 | S. cerevisiae deletion strains, locus YOR106W, strain vam3, active compounds read low 0.997 | S. cerevisiae deletion strains, locus YOR136W, strain idh2, active compounds read low 0.999 | S. cerevisiae deletion strains, locus YOR144C, strain elg1, active compounds read low 0.992 | S. cerevisiae deletion strains, locus YOR184W, strain ser1, active compounds read low 1.02 | S. cerevisiae deletion strains, locus YOR231W, strain MKK1, active compounds read low 0.975 | S. cerevisiae deletion strains, locus YOR265W, strain rbl2, active compounds read low 1.01 | S. cerevisiae deletion strains, locus YOR270C, strain vph1, active compounds read low 0.932 | S. cerevisiae deletion strains, locus YOR290C, strain snf2, active compounds read low 1 | S. cerevisiae deletion strains, locus YOR316C, strain cot1, active compounds read low 0.993 | S. cerevisiae deletion strains, locus YPL051W, strain arl3, active compounds read low 0.992 | S. cerevisiae deletion strains, locus YPL055C, strain LGE1, active compounds read low 0.99 and 0.992 | S. cerevisiae deletion strains, locus YPL078C, strain atp4, active compounds read low 1.01 | S. cerevisiae deletion strains, locus YPL106C, strain sse1, active compounds read low 0.996 | S. cerevisiae deletion strains, locus YPL240C, strain hsp82, active compounds read low 1 | S. cerevisiae deletion strains, locus YPL241C, strain CIN2, active compounds read low 1.01 | S. cerevisiae deletion strains, locus YPL256C, strain CLN2, active compounds read low 0.972 | S. cerevisiae deletion strains, locus YPR119W, strain clb2, active compounds read low 0.99 | S. cerevisiae deletion strains, locus YPR141C, strain kar3, active compounds read low 0.993 | S. cerevisiae deletion strains, locus YPR163C, strain tif3, active compounds read low 0.982 | S. cerevisiae deletion strains, locus YPR167C, strain met16, active compounds read low 0.989 | S. cerevisiae deletion strains, strain wtn01, active compounds read low 0.988 | S. cerevisiae strains, strain wild type, active compounds read low 1.01
